A short description of test [1]: APR_HepG2_CellCycleArrest_1hr: Apredica 1-hour HepG2 Assay for Cell Cycle Arrest (AID 2282666). The following applies: high-content imaging, actives raise or lower the signal. An outline of the steps:
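HepG2 cells exposed for 1 h to 0.39–200 uM compound (0.5% DMSO). Fixed, Hoechst-stained nuclei imaged by ArrayScan; DNA content quantified by Cell Cycle analysis; bidirectional fit against DMSO.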

A short description of test [2]: ACEA_ER_80hr: ACEA Biosciences xCELLigence Real-Time Cell Analysis on Estrogen Receptor Agonism for Proliferation (AID 2282667; active means hit-call score of the fitted dose curve at least 0.9, where 1 is the maximum). The following applies: T47D proliferation, impedance (xCELLigence), 80 h. An outline of the steps:
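Estrogen-driven proliferation is captured as electrode impedance in T47D cells 80 h after compound addition. Test articles ran at 8 concentrations, 1:4 dilutions from 100 uM final, in two replicate plates.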

Test [3] can be described thus: APR_HepG2_CellLoss_1hr: Apredica 1-hour HepG2 Assay for Cell Loss (AID 2282668).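 Further: curves fitted both ways against DMSO so gain or loss of cells counts.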 To be noted: high-content imaging. Put shortly: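 HepG2 cells were treated for 1 h with compound at 0.39–200 uM, in duplicate, in 0.5% DMSO. After formaldehyde fixation, Hoechst 33342-stained nuclei were imaged on an ArrayScan to count cells. Data were fitted bidirectionally versus DMSO.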

Test [4] can be described thus: APR_HepG2_MicrotubuleCSK_1hr: Apredica 1-hour HepG2 Assay for Microtubule CSK Stabilty (AID 2282669). The following applies: HepG2 microtubule cytoskeleton imaging, actives raise or lower the signal. An outline of the steps:
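HepG2 cells exposed 1 h to 0.39–200 uM compound (0.5% DMSO, duplicates), then formaldehyde-fixed, permeabilized and immunostained for alpha-tubulin with Hoechst nuclei. Imaged by ArrayScan high-content analysis; bidirectional fit versus DMSO.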

A short description of test [5]: APR_HepG2_NuclearSize_1hr: Apredica 1-hour HepG2 Assay for Nuclear Size (AID 2282670). The following applies: high-content imaging, actives raise or lower the signal. Put shortly: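 HepG2 cells dosed 1 hr with 0.39–200 uM compound (0.5% DMSO), formaldehyde-fixed, Hoechst 33342-stained and imaged at 20x; nuclear diameter from nuclear stain, fitted bidirectionally against DMSO.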

Test [6] can be described thus: APR_HepG2_p53Act_1hr: Apredica 1-hour HepG2 Assay for p53 Activation (AID 2282671). The following applies: high-content imaging, actives raise or lower the signal. Put shortly: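 HepG2 cells treated 1 h with compound at 0.39–200 uM (10 concentrations, duplicate) in 0.5% DMSO. Formaldehyde-fixed, permeabilised cells immunostained for p53 with Hoechst 33342; high-content imaging, bidirectional fit versus DMSO.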

Test [7] in a line: APR_HepG2_P-H2AX_1hr: Apredica 1-hour HepG2 Assay for H2AX Phosphorylation (AID 2282673). To be noted: high-content imaging, actives raise or lower the signal. Put shortly: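 HepG2 dosed 1 hr at 0.39-200 uM (0.5% DMSO final), duplicate. Fixed in 3.7% formaldehyde, Triton permeabilized, immunostained for phospho-histone H2A.x (1:200) with Hoechst 33342; ArrayScan 20x imaging, bidirectional fit vs DMSO.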

Test [8] is described as follows: APR_HepG2_MitoMass_1hr: Apredica 1-hour HepG2 Assay for Mitochondrial Mass (AID 2282674). To be noted: high-content imaging, actives raise or lower the signal. An outline of the steps:
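HepG2 cells dosed 1 hr with 0.39-200 uM compound (0.5% DMSO), duplicate wells. Mitochondria stained with 250 nM MitoTracker Red CMXRos for 30 min before formaldehyde fixation, imaged at 20x by ArrayScan; bidirectional fit versus DMSO.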

Test [9] is described as follows: APR_HepG2_CellCycleArrest_24hr: Apredica 24-hour HepG2 Assay for Cell Cycle Arrest (AID 2282905).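 Further: cell cycle arrest scored as ratio of 2N to 4N nuclear DNA content.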 The following applies: imaging, actives raise or lower the signal. Put shortly:
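Compounds at 0.39–200 uM (0.5% DMSO) for 24 h, then fixed and Hoechst 33342 stained. Cell-cycle analysis of nuclear DNA content by high-content imaging, fitted bidirectionally versus DMSO.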

Test [10] can be described thus: APR_HepG2_StressKinase_1hr: Apredica 1-hour HepG2 Assay for Stress Kinase (AID 2282906). To be noted: HepG2 stress kinase (phospho-c-Jun) imaging, actives raise or lower the signal. An outline of the steps:
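HepG2 cells dosed 0.39-200 uM (0.5% DMSO) for 1 h, then formaldehyde-fixed. Stress kinase read by phospho-c-Jun immunofluorescence using high-content imaging; bidirectional fit vs DMSO.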

A short description of test [11]: APR_HepG2_NuclearSize_24hr: Apredica 24-hour HepG2 Assay for Nuclear Size (AID 2282907). The following applies: high-content imaging, actives raise or lower the signal. Put shortly:
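HepG2 cells exposed 24 h to compounds at 0.39–200 uM (0.5% DMSO), fixed, Hoechst 33342 stained and imaged at 20x; nuclear diameter measured by automated image analysis, fitted bidirectionally against DMSO controls.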

A short description of test [12]: APR_HepG2_CellLoss_24hr: Apredica 24-hour HepG2 Assay for Cell Loss (AID 2282908). To be noted: high-content imaging. An outline of the steps: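 HepG2 cells exposed 24 hr to 0.39–200 uM compound in duplicate at 0.5% v/v final DMSO. Cells fixed in 3.7% formaldehyde and Hoechst 33342-stained. Cell number came from nuclear imaging at 20x. Bidirectional fit versus DMSO.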

A short description of test [13]: APR_HepG2_MicrotubuleCSK_24hr: Apredica 24-hour HepG2 Assay for Microtubule CSK Stabilty (AID 2282909). The following applies: HepG2 microtubule cytoskeleton imaging, actives raise or lower the signal. Put shortly: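 HepG2 cells were treated 24 hr with compound at 0.39–200 uM in duplicate (0.5% DMSO final), then fixed and permeabilized. Alpha-tubulin immunofluorescence was imaged by high-content microscopy, with bidirectional fitting against DMSO and taxol as positive control.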

A short description of test [14]: APR_HepG2_MitoticArrest_24hr: Apredica 24-hour HepG2 Assay for Mitotic Arrest (AID 2282910). The following applies: high-content imaging, actives raise or lower the signal. Put shortly:
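HepG2 cells, 24 h exposure at 0.39-200 uM (10 concentrations, duplicate, 0.5% DMSO). Fixed, stained for phospho-histone H3 with Hoechst; imaged by high-content microscopy, bidirectional fit versus DMSO.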

Test [15] is described as follows: APR_HepG2_MitoMembPot_24hr: Apredica 24-hour HepG2 Assay for Mitochondrial Membrane Potential (AID 2282911). To be noted: imaging, actives raise or lower the signal. Put shortly: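 Mitochondrial dye uptake (MitoTracker Red CMXRos, 250 nM, 30 min pre-fixation) in HepG2 after 24 hr compound exposure, 0.39–200 uM; ArrayScan images at 20x, activity fitted in both directions relative to DMSO.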

Test [16] in a line: APR_HepG2_MitoMass_24hr: Apredica 24-hour HepG2 Assay for Mitochondrial Mass (AID 2282912). The following applies: high-content imaging, actives raise or lower the signal. An outline of the steps:
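HepG2 cells exposed 24 hr to 0.39–200 uM compound, 0.5% v/v DMSO, in duplicate. Stained before fixation with 250 nM MitoTracker Red CMXRos for 30 min, then imaged at 20x with Hoechst nuclei. Fitted in both directions against DMSO.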

The nature of test [17]: APR_HepG2_p53Act_24hr: Apredica 24-hour HepG2 Assay for p53 Activation (AID 2282913).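 Further: p53 protein immunofluorescence averaged per cell in HepG2 with Hoechst nuclei.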 The following applies: high-content imaging, actives raise or lower the signal. An outline of the steps:
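Following 24 hr dosing of HepG2 at 0.39–200 uM, the cells undergo formaldehyde fixation, Triton permeabilization and multiplexed antibody labeling that includes p53 (Cy5). Signal from the imaging is referenced to DMSO solvent controls.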

The nature of test [18]: APR_HepG2_CellCycleArrest_72hr: Apredica 72-hour HepG2 Assay for Cell Cycle Arrest (AID 2282914). The following applies: high-content imaging, actives raise or lower the signal. An outline of the steps:
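Using multiplexed high-content imaging, HepG2 nuclei stained with Hoechst 33342 (2 ug/mL) were analysed for DNA content after fixation and permeabilization. Treatment lasted 72 hr across 0.39–200 uM in duplicate with final DMSO 0.5% v/v; DMSO served as negative control.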

A short description of test [19]: APR_HepG2_MitoticArrest_1hr: Apredica 1-hour HepG2 Assay for Mitotic Arrest (AID 2282672). The following applies: high-content imaging, actives raise or lower the signal. An outline of the steps: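 HepG2 cells exposed 1 hr to compounds at 0.39–200 uM (0.5% v/v DMSO final), then fixed in 3.7% formaldehyde and immunostained for phospho-histone H3 with Hoechst 33342. Mitotic arrest scored by automated fluorescence imaging, fitted bidirectionally versus DMSO.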

Test [20] in a line: APR_HepG2_MitoMembPot_1hr: Apredica 1-hour HepG2 Assay for Mitochondrial Membrane Potential (AID 2282675). The following applies: imaging, actives raise or lower the signal. An outline of the steps:
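HepG2 cells dosed 1 hour with 0.39–200 uM compound in duplicate, 0.5% DMSO final. MitoTracker Red CMXRos (250 nM, 30 min) loaded before formaldehyde fixation; fluorescence quantified by high-content imaging, bidirectional fitting versus DMSO.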

This note sets out measurements from PubChem BioAssay (EPA / NIEHS).

Molecules are shown by their SMILES. Records with an inconclusive call do not appear. Activity calls are given as the source filed them. How the source made its calls, unless noted: active means hit-call score of the fitted dose curve at least 0.9, where 1 is the maximum; inactive means score below 0.9.

The AC50 is the concentration at which the activity in the assay is half-maximal. On to `Cn1c(-c2ccccc2)cc(-c2ccccc2)[n+]1C`, for which the compound was called inactive in test [1], in [3], in [4], in [5], in test [6] and in test [7]. In addition, the call in test [8], in test [9], in test [10], in [11], in test [12] and in test [13] was inactive. In addition, the compound was classed as inactive in test [14], in [15], in test [16], in test [17] and in test [18]. Further, the AC50 in test [2] is 2.11 µM (active).
On to `Clc1cccc(C(Cl)(Cl)Cl)n1`, for which the call in test [1], in test [2], in test [4], in [5], in test [6] and in [19] was inactive. For the same compound, the call in [7], in test [8], in [20], in test [9], in test [10] and in [11] was inactive. Further, the call in test [12], in test [13], in [14], in test [15], in [16] and in test [17] was inactive.
`CS(=O)(=O)c1cc(C(F)(F)F)ccc1C(=O)c1cnoc1C1CC1`: the result in test [1], in [2], in [3], in test [4], in test [6] and in test [19] was inactive. Besides, the compound was classed as inactive in test [7], in test [8], in test [9], in test [10], in test [11] and in test [12]. Moreover, the result in test [13], in [14], in [15], in [16] and in test [17] was inactive.
Take `CCCN(CC)CC1COC2(CCC(C(C)(C)C)CC2)O1` (stereo unspecified): the call in [1], in test [2], in test [3], in test [4], in [5] and in test [6] was inactive. Besides, the compound was called inactive in test [7], in test [8], in test [20], in test [9], in test [10] and in [11]. The call in [12], in [14], in [15], in [16] and in [17] was inactive. For the same compound, the AC50 in test [13] was 100 µM (active).
As to `CC1(C)C(C=C(Cl)Cl)C1C(=O)OC(C#N)c1cccc(Oc2ccccc2)c1` (stereo unspecified), the call in test [1], in test [2], in test [4], in test [5], in test [6] and in test [19] was inactive. In addition, the call in [7], in [8], in test [20], in test [10], in [11] and in test [12] was inactive. Besides, the compound was called inactive in [13], in test [14], in [15], in test [16] and in test [17]. The concentration at half-maximal activity (AC50) in [9] was 35.1 µM (active).
As for `CCOc1nc(F)cc2nc(S(=O)(=O)Nc3c(Cl)cccc3Cl)nn12`, the compound was classed as inactive in [1], in [2], in [3], in test [4], in test [6] and in [19]. Moreover, the outcome in test [7], in test [8], in test [9], in [10], in test [11] and in test [12] was inactive. Besides, the call in test [13], in [14], in [15], in [16], in [17] and in test [18] was inactive.
As to `CCN(CC)c1nc(C)cc(OP(=S)(OC)OC)n1`, the result in test [1], in test [2], in test [3], in [4], in [5] and in test [6] was inactive. Also, the call in [7], in test [8], in [20], in test [9], in [10] and in [11] was inactive. In addition, the result in test [12], in test [13], in [14], in test [15], in [16] and in test [17] was inactive. For the same compound, the call in [18] was inactive.
